Experiment [1] is described as follows: IUF_NPC1a_proliferation_area_72hr: Leibniz Research Institute for Environmental Medicine (IUF) 72-hour Neural Progenitor Cell Proliferation Area Assay (NPC1a) (AID 2284208). The procedure, abridged:
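Proliferation read as increase in sphere area by phase-contrast imaging over 72 h continuous compound exposure (no renewal) of hNPC spheres grown with EGF/FGF at 37C, 5% CO2. Growth-factor withdrawal served as positive control; DMSO as baseline.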

Experiment [2] can be described thus: IUF_NPC1_viability_72hr: Viability Assessment at 72 hours in the Leibniz Research Institute for Environmental Medicine (IUF) Neural Progenitor Cell Proliferation Assay (NPC1) (AID 2284209). The method in brief: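 Human fetal-cortex neural progenitor spheres (0.25–0.35 mm, one per well) grown in EGF/FGF proliferation medium at 37C, pH 7.2-7.6, exposed 72 h without renewal; viability read as alamar blue resazurin-to-resorufin fluorescence relative to DMSO.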

A short description of experiment [3]: CCTE_Mundy_HCI_Cortical_Synap_Neur_Matur_NeuriteSpotCountPerNeuriteLength: CCTE's Synaptogenesis and Neurite Maturation Assay in rat cortical cells for Neurite Spot Count per Neurite Length, Mundy Lab (AID 2284210). The method in brief: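 Rat primary cortical cultures, AraC added at DIV 5 to suppress glia; chemical exposure from DIV 7 to DIV 12. Fixed cells stained for MAP2 and synaptophysin plus Hoechst; synaptophysin puncta per neurite length quantified by high-content imaging, relative to DMSO.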

Experiment [4] is described as follows: CCTE_Mundy_HCI_Cortical_Synap_Neur_Matur_BPCount: CCTE's Synaptogenesis and Neurite Maturation Assay in rat cortical cells for Branch Point Count, Mundy Lab (AID 2284211). The method in brief: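 Branch point number is quantified by automated imaging of fluorescently labelled neurites and synapses in rat primary cortical neurons exposed from DIV 7 to DIV 12. Activity is analysed relative to DMSO negative control.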

Experiment [5] in a line: CCTE_Mundy_HCI_Cortical_NOG_NeuriteCount: CCTE's Neurite Outgrowth Assay in rat cortical cells for Neurite Count, Mundy Lab (AID 2284212).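 Further: cells fixed about two days after chemical exposure began.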 The method in brief:
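Neurite number per cell from high-content imaging of betaIII-tubulin immunostaining, with Hoechst nuclear counterstain.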

A short description of experiment [6]: CCTE_Mundy_HCI_Cortical_NOG_NeuriteLength: CCTE's Neurite Outgrowth Assay in rat cortical cells for Neurite Length, Mundy Lab (AID 2284213).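 On AC50: neurites imaged about 48 to 50 h after chemical exposure began.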 The method in brief:
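Neurite length was read by high-content imaging of βIII-tubulin-labelled neurites in rat primary cortical cultures. Activity was fitted relative to DMSO.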

The nature of experiment [7]: CCTE_Mundy_HCI_Cortical_Synap_Neur_Matur_NeuriteLength: CCTE's Synaptogenesis and Neurite Maturation Assay in rat cortical cells for Neurite Length, Mundy Lab (AID 2284214). The procedure, abridged: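 Rat primary cortical cells were plated, treated with AraC at DIV 5 to arrest glial growth, then chemical-dosed with media change at DIV 7 through DIV 12. Fixed cells stained for MAP2, synaptophysin and Hoechst; neurite length quantified by high-content imaging.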

Experiment [8] can be described thus: CCTE_Mundy_HCI_Cortical_Synap_Neur_Matur_NeuriteSpotCountPerNeuron: CCTE's Synaptogenesis and Neurite Maturation Assay in rat cortical cells for Neurite Spot Count per Neuron Count, Mundy Lab (AID 2284215). The method in brief:
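High-content imaging counts synaptophysin puncta along MAP2-labelled neurites per neuron after chemical exposure of rat cortical cells from DIV 7 to termination at DIV 12 (AraC added DIV 5). Loss of signal relative to DMSO.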

Experiment [9] is described as follows: CCTE_Mundy_HCI_Cortical_Synap_Neur_Matur_SynapseCount: CCTE's Synaptogenesis and Neurite Maturation Assay in rat cortical cells for Synapse Count, Mundy Lab (AID 2284218). The procedure, abridged:
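Rat primary cortical cells in 96-well plates received AraC at DIV 5 and were dosed with chemicals at DIV 7 with media change, through DIV 12 (288.33 h). Synapses per neuron counted by high-content imaging of MAP2/synaptophysin/Hoechst staining, versus DMSO baseline.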

Experiment [10] is described as follows: CCTE_Mundy_HCI_Cortical_Synap_Neur_Matur_NeuriteCount: CCTE's Synaptogenesis and Neurite Maturation Assay in rat cortical cells for Neurite Count, Mundy Lab (AID 2284222).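 On outcome: exposure from day 7 to day 12 in vitro with readout at day 12.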 The method in brief: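 In this multiplexed morphology readout, rat primary cortical neurons are fixed at DIV 12 following dosing at DIV 7 and stained for MAP2, synaptophysin and nuclei. High-content image analysis yields neurite count.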

Experiment [11] in a line: CCTE_Mundy_HCI_Cortical_Synap_Neur_Matur_CellBodySpotCount: CCTE's Synaptogenesis and Neurite Maturation Assay in rat cortical cells for Cell Body Spot Count, Mundy Lab (AID 2284223). The method in brief:
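High-content imaging counts synaptophysin puncta on neuronal cell bodies per neuron after MAP2/synaptophysin immunostaining. Rat primary cortical cells, glia arrested with AraC at DIV 5, were exposed DIV 7–12; signal decrease measured against DMSO.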

Experiment [12] in a line: CCTE_Mundy_HCI_hNP1_Pro_ResponderAvgInten: CCTE's Proliferation Assay in human neuroprogenitor cells, Mundy Lab (AID 2284224; active means hit-call score of the fitted dose curve at least 0.9, where 1 is the maximum;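 further: human neural progenitor cells hNP1 derived from WA09 embryonic stem cells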). The method in brief:
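Proliferation read as average intensity of BrdU-positive cells, imaged at 26.25 h post-dosing: chemical exposure started after 40–44 h culture, BrdU during final 4 h, paraformaldehyde fixation. Positive-direction fit relative to DMSO.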

Experiment [13] can be described thus: BSK_BT_PBMCCytotoxicity: PBMC Cytotoxicity Assessment in the BioMAP Diversity Plus: BT Assay (AID 2284225).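 Further: PBMC viability measured by Alamar Blue dye reduction fluorescence.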 The conditions noted are these: primary human B cells with PBMC. The method in brief:
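75,000 cells/well; cpd 1 h → SEB + TSST-1 (20 ng/mL final each) → 90 h → Alamar Blue 6 h → fluor. 546/580 nm. DMSO = neg. control/baseline.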

Read-out in experiment [14]: Secreted IgG (sIgG), gene 3500
Kind of experiment: BSK_BT_sIgG: BioMAP Diversity Plus: BT Assay for Secreted IgG (sIgG) Biomarker Activity (AID 2284226). The note with it: primary human B cells with PBMC. The method in brief: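 B cells co-cultured with PBMC were dosed with chemical and secreted IgG quantified by ELISA at 24 h. Activity was fitted in the positive direction relative to DMSO as negative control and baseline.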

Experiment [15] can be described thus: BSK_BT_Bcell_Proliferation: Viability Assessment in the BioMAP Diversity Plus: BT Assay for B cell Proliferation (AID 2284227). The note with it: primary human B cells with PBMC. The method in brief: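 Using a human primary B cell–PBMC co-culture, the assay measures total protein by sulforhodamine B absorbance as a gauge of proliferation after 72 h. Analysis followed the positive fitting direction with DMSO as baseline.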

Read-out in experiment [16]: Interleukin 6 (IL6), IL6 (gene 3569)
Put plainly: BSK_BT_xIL6: BioMAP Diversity Plus: BT Assay for Interleukin 6 (IL6) Biomarker Activity (AID 2284228). The conditions noted are these: primary human B cells with PBMC. The method in brief:
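Secreted IL-6 in the primary human B cell plus PBMC system, measured by Luminex at 24 h post-chemical, DMSO as baseline. Alamar Blue viability: 75,000 cells/well, chemical 1 h before SEB/TSST-1 (20 ng/mL each), 90 h, then 6 h dye.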

A short description of experiment [17]: CCTE_Mundy_HCI_hN2_NOG_NeuriteCount: CCTE's Neurite Outgrowth Assay in human hN2 cells for Neurite Count, Mundy Lab (AID 2284219; active means hit-call score of the fitted dose curve at least 0.9, where 1 is the maximum). The procedure, abridged:
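In this morphology assay, hNP1-derived neurons received test chemical 2 h post-plating and were fixed two days later in warm paraformaldehyde/sucrose containing Hoechst 33342. Neurites, labelled by rabbit anti-βIII-tubulin (1:800) and Alexa Fluor-488 (1:500), were counted automatically.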

The nature of experiment [18]: CCTE_Mundy_HCI_hN2_NOG_NeuriteLength: CCTE's Neurite Outgrowth Assay in human hN2 cells for Neurite Length, Mundy Lab (AID 2284220; active means hit-call score of the fitted dose curve at least 0.9, where 1 is the maximum). The method in brief: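 Read-out is neurite length from high-content imaging of βIII-tubulin/Alexa Fluor-488-labelled neurons, referenced to DMSO controls.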
A short description of experiment [19]: CCTE_Mundy_HCI_hN2_NOG_NeuronCount: CCTE's Neurite Outgrowth Assay in human hN2 cells for Neuron Count, Mundy Lab (AID 2284221; active means hit-call score of the fitted dose curve at least 0.9, where 1 is the maximum). The procedure, abridged:
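Read-out is the number of betaIII-tubulin-positive neurons imaged by automated high-content analysis, with DMSO as negative control.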

A short description of experiment [20]: TAMU_PeakParms_SingleDonor1434_Chronotropy: Texas A&M University (TAMU) 1.5-hr Human Induced Pluripotent Stem Cell (iPSC)-derived Cardiomyocytes Calcium (Ca+2) Flux Assay for Cardiotoxicity: Chronotropy (changes in peak frequency) (AID 2284217). The conditions noted are these: actives raise or lower the signal. The procedure, abridged: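 Using fluorescent Ca2+ flux, average beats per second are measured in human iPSC-derived cardiomyocytes treated 90 min (0.5% DMSO vehicle, 0.2–100 uM). Non-beating data points are removed; activity is modeled in both directions relative to DMSO controls.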

The values below come from PubChem BioAssay (EPA / NIEHS).

Molecules are shown by their SMILES. Several values for one entry are separate records, joined by “and”; a condition that tells them apart may be missing. Equal entries are not always repeated. Results filed as inconclusive are left out. The source holds several records for some structures; these can differ, active in one and inactive in another. Activity calls are given as the source filed them. How the source made its calls, unless noted: active means hit-call score of the fitted dose curve at least 0.9, where 1 is the maximum; inactive means score below 0.9.

As to `O=S(=O)(O)C(F)(F)C(F)(F)C(F)(F)C(F)(F)C(F)(F)C(F)(F)F`, the compound was called inactive in experiment [1], in experiment [2], in experiment [3], in [4], in experiment [5] and in experiment [6]. Besides, the outcome in [7], in experiment [8], in experiment [9], in [10], in [11] and in [12] was inactive. In addition, the outcome in experiment [13], in experiment [14], in experiment [15] and in [16] was inactive.
As to `ClC1=C(Cl)[C@]2(Cl)[C@@H]3[C@@H](Cl)[C@H]4O[C@H]4[C@@H]3C1(Cl)C2(Cl)Cl`, the call in experiment [3] and in experiment [10] was inactive. The AC50 in [4] is 3.36 µM (active); in experiment [5], 16.6 µM (active); in experiment [6], 16 µM (active); in [7], 4.05 µM (active); in experiment [8] it was 8.58 µM (active); in [9], 9.03 µM (active). The AC50 is 13.2 µM (active) in experiment [17]; 13.1 µM (active) in experiment [18]; 5.59 µM (active) in experiment [19]; 9.92 µM (active) in [11]; 15.8 µM (active) in experiment [12].
As to `NS(=O)(=O)C(F)(F)C(F)(F)C(F)(F)C(F)(F)C(F)(F)C(F)(F)C(F)(F)C(F)(F)F`, the result in experiment [13] and in experiment [15] was inactive. The AC50 in experiment [14] is 23.8 µM (active) and 45.3 µM (active); in [16], 44.5 µM (active) and 43.1 µM (active).
`Oc1c(Cl)c(Cl)c(Cl)c(Cl)c1Cl`: the outcome in [13], in [15] and in experiment [16] was inactive. Moreover, the AC50 in experiment [14] was 27 µM (active).
For `CCOP(=S)(OCC)SCSC(C)(C)C`, the result in experiment [1], in experiment [2], in [3], in experiment [17], in experiment [18] and in experiment [19] was inactive. Moreover, the result in [10], in experiment [11] and in experiment [12] was inactive. Further, the AC50 in experiment [3] is 23 µM (active); in [4], 80.7 µM (active) and 23.2 µM (active); in [6], 91 µM (active) and 79.2 µM (active); in experiment [7], 81.5 µM (active) and 17.5 µM (active); in experiment [8], 81 µM (active) and 22.9 µM (active); in experiment [9], 79.7 µM (active) and 22.9 µM (active). Besides, the figures for the AC50 in experiment [10] and in experiment [11] were 22.5 µM (active) and 22.9 µM (active), respectively.
Turning to `O=C(O)C(F)(F)C(F)(F)C(F)(F)C(F)(F)C(F)(F)F`, the outcome in [13], in experiment [14], in experiment [15] and in [16] was inactive.
On to `c1cc2ccc3cccc4ccc(c1)c2c34`, for which the AC50 in experiment [20] was 50 µM (active).
Turning to `C=CC(N)=O`, the compound was classed as inactive in experiment [1], in [2], in [3], in experiment [4], in [5] and in experiment [6]. Further, the compound was called inactive in experiment [7], in experiment [8], in [20], in experiment [9], in experiment [17] and in [18]. The compound was classed as inactive in experiment [19], in experiment [10] and in experiment [11].
